Set-up in all cases: scale not given: direction of the effect not stated beside the values
For assay [1], the target named is Protein translocase subunit SecA (Escherichia coli (strain K12)) (UniProt P10408). Briefly: Assay to Identify E. coli SecA ATPase Inhibitors. Type of assay: functional. The note with it: 30 µM.
In assay [2] the target is T1, Ubiquitin-activating enzyme e1, putative (Leishmania donovani (strain BPK282A1)) (UniProt E9BSI1).
T1 sequence (whole entry): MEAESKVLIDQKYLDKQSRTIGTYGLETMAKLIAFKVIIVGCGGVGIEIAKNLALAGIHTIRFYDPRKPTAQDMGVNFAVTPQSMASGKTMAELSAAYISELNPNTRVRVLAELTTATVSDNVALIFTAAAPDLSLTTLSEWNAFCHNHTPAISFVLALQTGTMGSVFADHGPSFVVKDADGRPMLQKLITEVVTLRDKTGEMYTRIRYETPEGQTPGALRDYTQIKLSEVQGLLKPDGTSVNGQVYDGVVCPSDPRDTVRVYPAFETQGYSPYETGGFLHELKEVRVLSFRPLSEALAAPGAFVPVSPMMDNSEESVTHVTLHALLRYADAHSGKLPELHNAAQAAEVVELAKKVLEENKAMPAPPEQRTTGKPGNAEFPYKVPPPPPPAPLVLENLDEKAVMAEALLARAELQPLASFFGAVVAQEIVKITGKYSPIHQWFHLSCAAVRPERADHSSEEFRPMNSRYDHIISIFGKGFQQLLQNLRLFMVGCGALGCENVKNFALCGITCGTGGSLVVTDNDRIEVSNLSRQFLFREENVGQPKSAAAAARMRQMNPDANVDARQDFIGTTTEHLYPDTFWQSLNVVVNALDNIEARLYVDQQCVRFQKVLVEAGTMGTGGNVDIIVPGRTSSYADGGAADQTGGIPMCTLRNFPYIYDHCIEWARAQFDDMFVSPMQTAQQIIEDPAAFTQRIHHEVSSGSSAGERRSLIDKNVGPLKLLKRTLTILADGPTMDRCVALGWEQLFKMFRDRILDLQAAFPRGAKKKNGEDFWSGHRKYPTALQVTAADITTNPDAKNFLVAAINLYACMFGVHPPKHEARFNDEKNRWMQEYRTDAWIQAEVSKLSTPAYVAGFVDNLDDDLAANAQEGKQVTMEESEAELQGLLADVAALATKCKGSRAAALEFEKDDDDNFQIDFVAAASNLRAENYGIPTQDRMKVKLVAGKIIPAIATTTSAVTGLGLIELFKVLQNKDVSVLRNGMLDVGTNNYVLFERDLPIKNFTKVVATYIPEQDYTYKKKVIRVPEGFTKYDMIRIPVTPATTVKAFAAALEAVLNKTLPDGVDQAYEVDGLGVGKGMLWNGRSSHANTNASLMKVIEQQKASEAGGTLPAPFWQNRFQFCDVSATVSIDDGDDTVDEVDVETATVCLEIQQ
Put plainly: Leishmania donovani Ubiquitin Activating Enzyme (LdE1). Type of assay: functional. The conditions noted are these: 30 µM.

In assay [3] the target is AMP-activated protein kinase, AMPK (Homo sapiens) (UniProt P54646+O43741+P54619+Q9UGJ0+Q9Y478+Q13131+Q9UGI9). Briefly: AMP-dependent Kinase enzyme assay. An in vitro enzyme assay that detects ADP turnover that is directly proportional to AMPK activity. This uses naive AMPK that is activated during the assay with MK-8722. Type of assay: functional. The conditions noted are these: 30 µM.

The target of assay [4] is Sialic acid-binding Ig-like lectin 9 (Homo sapiens) (UniProt Q9Y336). Put plainly: Hs-Siglec9 ALPHAscreen SOP 20170721. The conditions noted are these: 10 µM. (In Alpha technology, singlet oxygen from a donor bead excites a nearby acceptor bead.)
Chain of Sialic acid-binding Ig-like lectin 9 (Homo sapiens) (Q9Y336 whole entry): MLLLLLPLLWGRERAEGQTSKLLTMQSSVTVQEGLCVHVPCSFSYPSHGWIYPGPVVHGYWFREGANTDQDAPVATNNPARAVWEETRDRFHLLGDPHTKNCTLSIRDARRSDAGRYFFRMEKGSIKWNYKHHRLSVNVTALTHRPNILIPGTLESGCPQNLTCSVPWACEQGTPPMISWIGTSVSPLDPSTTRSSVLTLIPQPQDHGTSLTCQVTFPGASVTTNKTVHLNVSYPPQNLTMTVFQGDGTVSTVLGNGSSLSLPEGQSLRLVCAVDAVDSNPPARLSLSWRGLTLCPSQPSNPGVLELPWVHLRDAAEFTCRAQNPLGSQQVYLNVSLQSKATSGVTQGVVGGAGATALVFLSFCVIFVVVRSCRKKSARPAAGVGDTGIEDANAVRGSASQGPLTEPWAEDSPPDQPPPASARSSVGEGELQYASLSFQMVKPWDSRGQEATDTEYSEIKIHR
For assay [5], the system named is Trypanosoma cruzi. Put plainly: Trypanosoma cruzi phosphomannomutase and mannose-1-phosphate guanylyltransferase assay. Type of assay: functional. The note with it: 10 µM.
The target of assay [6] is T2, Arginase-2, mitochondrial (Homo sapiens) (UniProt P78540).
T2 sequence (whole entry): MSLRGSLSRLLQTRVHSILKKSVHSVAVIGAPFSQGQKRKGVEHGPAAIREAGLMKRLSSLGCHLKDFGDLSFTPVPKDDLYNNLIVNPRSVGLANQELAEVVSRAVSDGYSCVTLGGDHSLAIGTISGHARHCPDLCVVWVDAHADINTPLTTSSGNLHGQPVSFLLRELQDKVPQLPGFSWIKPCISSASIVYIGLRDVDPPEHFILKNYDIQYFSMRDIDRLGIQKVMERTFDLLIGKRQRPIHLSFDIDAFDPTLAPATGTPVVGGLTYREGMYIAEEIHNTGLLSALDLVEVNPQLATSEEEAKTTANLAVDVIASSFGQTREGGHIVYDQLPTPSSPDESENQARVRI
Put plainly: in vitro enzyme assay to detect the production of urea directly proportional to the activity of Arginase II. Note: in the data most compounds retested in dose-response had high values. Type of assay: functional. The note with it: 33.3 µM.

Assay [7] addresses T3, Proteasome subunit beta (Trypanosoma cruzi) (UniProt O96673).
T3 sequence (whole entry): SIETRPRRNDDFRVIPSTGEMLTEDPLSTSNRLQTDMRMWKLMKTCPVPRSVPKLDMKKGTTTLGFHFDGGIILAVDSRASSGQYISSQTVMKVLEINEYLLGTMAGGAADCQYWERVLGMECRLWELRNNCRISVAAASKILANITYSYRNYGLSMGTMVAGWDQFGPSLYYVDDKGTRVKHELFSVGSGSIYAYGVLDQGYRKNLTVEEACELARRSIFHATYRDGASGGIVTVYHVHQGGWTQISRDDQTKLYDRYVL
Briefly: Trypanosoma cruzi proteasome chymotrypsin-like activity (TcProtChymo) assay. Note: in the data most compounds retested in dose-response had high values. The conditions noted are these: 9.37 µM. Type of assay: functional.

The species named for assay [8] is Homo sapiens. Briefly: To identify inhibition of the IFN signalling (Jak-Stat) pathway via expression of an eGFP reporter gene under the control of an IFN-stimulated response element (ISRE) containing MxA promoter. Type of assay: functional. The conditions noted are these: 30 µM.
Assay [9] concerns the target T4, Tyrosyl-tRNA synthetase, putative (Trypanosoma cruzi (strain CL Brener)) (UniProt Q4DSP6).
T4 sequence (whole entry): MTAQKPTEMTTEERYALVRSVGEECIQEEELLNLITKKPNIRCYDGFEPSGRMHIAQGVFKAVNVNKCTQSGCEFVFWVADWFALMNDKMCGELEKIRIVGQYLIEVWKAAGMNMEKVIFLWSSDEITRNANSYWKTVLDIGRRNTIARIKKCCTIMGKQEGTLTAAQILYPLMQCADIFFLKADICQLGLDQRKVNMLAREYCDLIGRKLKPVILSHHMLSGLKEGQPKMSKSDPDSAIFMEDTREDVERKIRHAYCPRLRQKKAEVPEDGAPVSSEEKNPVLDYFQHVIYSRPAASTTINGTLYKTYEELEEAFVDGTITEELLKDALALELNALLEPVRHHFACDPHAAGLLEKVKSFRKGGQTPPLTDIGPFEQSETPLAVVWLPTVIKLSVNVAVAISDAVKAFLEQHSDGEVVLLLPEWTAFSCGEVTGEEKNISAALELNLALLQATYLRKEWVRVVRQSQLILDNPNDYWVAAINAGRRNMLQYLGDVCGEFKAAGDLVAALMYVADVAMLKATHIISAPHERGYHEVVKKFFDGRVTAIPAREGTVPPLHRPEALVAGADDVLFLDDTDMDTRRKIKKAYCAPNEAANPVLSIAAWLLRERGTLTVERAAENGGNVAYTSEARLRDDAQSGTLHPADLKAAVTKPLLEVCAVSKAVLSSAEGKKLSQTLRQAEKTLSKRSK
Put plainly: Trypanosoma cruzi tyrosyl tRNA synthetase (TcYRS) _High Tyrosine SOP. Note: in the data most compounds retested in dose-response had high values. Type of assay: functional. The note with it: 30 µM.

The target of assay [10] is T4, Tyrosyl-tRNA synthetase, putative (Trypanosoma cruzi (strain CL Brener)). Put plainly: Trypanosoma cruzi tyrosyl tRNA synthetase (TcYRS) SOP. Type of assay: functional. The conditions noted are these: 30 µM.
In assay [11] the target is Chromo domain-containing protein 1 (Saccharomyces cerevisiae (strain ATCC 204508 / S288c) (Baker's yeast)) (UniProt P32657). Briefly: ScCHD-1 Enzyme Inhibition Assay. Note: in the data most compounds retested in dose-response had high values. The note with it: 30 µM. Type of assay: functional.
Chain of Chromo domain-containing protein 1 (Saccharomyces cerevisiae (strain ATCC 204508 / S288c) (Baker's yeast)) (P32657 whole entry, the tested form may be a part): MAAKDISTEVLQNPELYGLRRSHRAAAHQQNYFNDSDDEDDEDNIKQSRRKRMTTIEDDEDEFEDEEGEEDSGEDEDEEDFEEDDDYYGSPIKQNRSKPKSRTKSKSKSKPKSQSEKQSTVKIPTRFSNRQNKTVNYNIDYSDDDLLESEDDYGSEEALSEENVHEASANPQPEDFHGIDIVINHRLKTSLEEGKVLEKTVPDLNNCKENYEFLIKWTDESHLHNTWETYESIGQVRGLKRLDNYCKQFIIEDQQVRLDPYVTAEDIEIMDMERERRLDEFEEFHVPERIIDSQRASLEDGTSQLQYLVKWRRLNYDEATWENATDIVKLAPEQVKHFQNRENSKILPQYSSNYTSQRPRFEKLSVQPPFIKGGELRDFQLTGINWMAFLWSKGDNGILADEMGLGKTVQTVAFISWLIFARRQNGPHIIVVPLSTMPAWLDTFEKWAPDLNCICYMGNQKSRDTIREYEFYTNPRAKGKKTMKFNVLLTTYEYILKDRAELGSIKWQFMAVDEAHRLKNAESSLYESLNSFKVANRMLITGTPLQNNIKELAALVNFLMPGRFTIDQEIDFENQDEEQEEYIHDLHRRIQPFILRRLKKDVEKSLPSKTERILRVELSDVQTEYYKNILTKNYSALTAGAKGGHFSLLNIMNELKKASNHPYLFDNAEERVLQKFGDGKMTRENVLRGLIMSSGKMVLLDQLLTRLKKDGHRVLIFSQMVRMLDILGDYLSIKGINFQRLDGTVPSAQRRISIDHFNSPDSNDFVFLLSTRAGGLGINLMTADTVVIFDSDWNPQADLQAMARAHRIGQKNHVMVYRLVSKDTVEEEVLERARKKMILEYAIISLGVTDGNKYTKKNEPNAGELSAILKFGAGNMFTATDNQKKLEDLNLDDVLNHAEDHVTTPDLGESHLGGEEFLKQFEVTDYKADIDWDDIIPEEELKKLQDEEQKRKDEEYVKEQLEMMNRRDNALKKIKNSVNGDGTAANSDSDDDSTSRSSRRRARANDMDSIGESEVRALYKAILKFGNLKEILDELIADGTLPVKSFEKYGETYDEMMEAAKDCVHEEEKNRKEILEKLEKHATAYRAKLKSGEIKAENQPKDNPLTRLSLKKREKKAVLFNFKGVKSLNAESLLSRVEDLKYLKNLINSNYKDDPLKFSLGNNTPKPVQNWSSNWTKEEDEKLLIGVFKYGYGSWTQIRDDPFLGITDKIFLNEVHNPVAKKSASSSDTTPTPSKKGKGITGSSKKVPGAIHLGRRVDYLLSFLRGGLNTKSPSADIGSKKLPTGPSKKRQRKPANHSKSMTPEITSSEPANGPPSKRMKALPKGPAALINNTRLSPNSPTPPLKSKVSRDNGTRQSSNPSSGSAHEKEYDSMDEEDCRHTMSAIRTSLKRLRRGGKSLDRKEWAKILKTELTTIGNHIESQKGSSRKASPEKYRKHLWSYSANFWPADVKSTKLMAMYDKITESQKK

For some of these results: Entries with a potency or affinity are not part of this list.

Chain of Protein translocase subunit SecA (Escherichia coli (strain K12)) (P10408 whole entry): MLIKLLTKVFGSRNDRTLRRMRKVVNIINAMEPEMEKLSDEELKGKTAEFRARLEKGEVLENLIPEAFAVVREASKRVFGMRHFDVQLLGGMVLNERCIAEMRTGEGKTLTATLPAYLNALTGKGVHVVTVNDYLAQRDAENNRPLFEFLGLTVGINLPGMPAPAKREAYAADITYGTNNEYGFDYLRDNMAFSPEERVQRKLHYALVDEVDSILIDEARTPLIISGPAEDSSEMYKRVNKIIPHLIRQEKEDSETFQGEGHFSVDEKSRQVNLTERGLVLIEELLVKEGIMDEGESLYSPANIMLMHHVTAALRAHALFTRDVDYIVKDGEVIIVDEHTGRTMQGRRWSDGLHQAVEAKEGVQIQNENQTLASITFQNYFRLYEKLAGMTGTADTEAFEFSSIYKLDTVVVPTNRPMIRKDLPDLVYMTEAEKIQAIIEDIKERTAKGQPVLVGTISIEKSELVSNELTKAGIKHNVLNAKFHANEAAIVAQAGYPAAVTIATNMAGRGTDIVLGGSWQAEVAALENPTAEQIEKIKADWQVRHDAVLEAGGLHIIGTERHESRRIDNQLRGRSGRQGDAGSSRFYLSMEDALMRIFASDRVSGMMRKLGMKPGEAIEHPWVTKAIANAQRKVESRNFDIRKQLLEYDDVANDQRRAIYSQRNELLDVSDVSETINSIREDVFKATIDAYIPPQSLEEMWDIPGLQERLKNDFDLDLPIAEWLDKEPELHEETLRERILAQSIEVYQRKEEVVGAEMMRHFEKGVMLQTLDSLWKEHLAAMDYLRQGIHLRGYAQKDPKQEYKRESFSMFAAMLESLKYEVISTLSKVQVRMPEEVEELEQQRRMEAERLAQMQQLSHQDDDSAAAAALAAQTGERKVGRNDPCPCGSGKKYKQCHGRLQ

Turning to `O=C1NC(c2ccccc2)=N[C@@]12CC[C@@H]1CN(CC3CCOCC3)C[C@@H]12`, the Percent Effect in [1] is -1.53%; in assay [2], 0%; in [3], 5.75%; in assay [4], -1.86%; in assay [5], -1.54%; in assay [6], -48.6%. Moreover, the Percent Effect is 0.684% in assay [7]; -0.209% in [8]; -27.1% in [9]; -5% in assay [10]; -1.93% in assay [11].

With `CC(C)CNC(=O)[C@H]1CCS(=O)(=O)[C@@H]2CN(Cc3ccc(Cl)cc3)C[C@H]12`, the Percent Effect in assay [1] was -2.67%; in assay [2], 2.7%; in assay [3], -1.66%; in assay [4], -4.02%; in assay [5], 1.17%; in assay [6] it was 2.5%. Further, the Percent Effect in [7] was 22.7%; in [8], -6.94%; in [9] it was 11.9%; in assay [10], 13.4%; in assay [11], -1.05%.

`CCn1cnnc1CNC(=O)N1CCCN(C(C)=O)CC1`: the Percent Effect is -6.81% in assay [1]; 15.6% in assay [2]; -0.601% in assay [3]; 0.0707% in assay [4]; 0.881% in assay [5]; 4.84% in assay [6]. Also, the Percent Effect in assay [7] is 12.7%; in assay [8], 1.78%; in assay [9] it was 10.5%; in assay [10] it was 25.9%; in [11], -20.1%.

For the compound `Cc1ccc(CNC(=O)CN2C=Nc3ccccc3S2(=O)=O)s1`, the Percent Effect in assay [1] is -3.17%; in [2], 21.1%; in [3] it was -5.67%; in assay [4], -1.55%; in assay [5], 6.07%; in [6], -0.36%. In addition, the Percent Effect was 3.98% in assay [7]; 9.85% in assay [8]; 10.3% in [9]; 23.5% in [10]; -6.54% in assay [11].

Regarding `O=C(NC[C@]12COC[C@H]1CN(Cc1nccs1)C2)N1CCCC1`, the Percent Effect in [1] was -2.52%; in assay [2], 9.33%; in assay [3] it was 4.41%; in [4], 2.77%; in assay [5], -4.52%; in assay [6], -7.92%. Moreover, the Percent Effect in assay [7] was 13.5%; in [8], -4.41%; in [9], 2.12%; in assay [10] it was 5.13%; in assay [11], -5.18%.

Take `Cc1ccccc1C(=O)NCc1ccc(N2CCNC(=O)C2)c(F)c1`: the Percent Effect in [1] is -3.15%; in assay [2] it was 8.11%; in [3], -2.71%; in assay [4], 4.68%; in assay [5], 0.579%; in assay [6], -2.86%. Also, the Percent Effect in [7] was 8.97%; in [8], -16.3%; in assay [9], 4.76%; in assay [10], 12.2%; in [11] it was -2.41%.

As for `COCCN1C(=O)C[C@H]2[C@H]1CCN2Cc1ccc(OC)cc1`, the Percent Effect was -2.83% in assay [1]; 5.33% in assay [2]; 11% in assay [3]; -2.04% in assay [4]; -9.45% in [5]; 7.69% in [6]. In addition, the Percent Effect was 13.5% in assay [7]; 17.5% in assay [8]; 3.19% in assay [9]; 6.41% in [10]; -5.69% in assay [11].

Regarding `CC1c2ncc(CN3CCN(C)CC3)n2CCN1Cc1cccnc1` (stereo unspecified), the Percent Effect in [1] was -2.48%; in assay [2] it was 8%; in assay [3], -3.01%; in [4] it was 1.22%; in assay [5], 5.41%; in assay [6], -51.8%. Further, the Percent Effect in assay [7] was 7.35%; in [8] it was -9.88%; in assay [9] it was 5.21%; in assay [10] it was 5%; in assay [11] it was -7.93%.

As to `COCCN1C(=O)CO[C@H]2CN(Cc3c[nH]nc3-c3ccccc3)C[C@@H]21`, the Percent Effect was -5.09% in [1]; 12.2% in assay [2]; 8.07% in assay [3]; 9.93% in assay [4]; 2.77% in assay [5]; -5.8% in assay [6]. The Percent Effect in assay [7] was 2.34%; in [8], 19.6%; in assay [9], 2.15%; in [10], 6.49%; in assay [11], -22.8%.

For the compound `CC(C)CC(=O)N1CCc2nc(N3CCOCC3)nc(NC(C)C)c2C1`, the Percent Effect in assay [1] is -4.18%; in assay [2] it was 2.67%; in assay [3], 12.4%; in [4], -0.324%; in assay [5], -1.57%; in assay [6], 2.56%. Besides, the Percent Effect was 2.03% in assay [7]; 8.78% in assay [8]; 9.57% in assay [9]; 14.1% in assay [10]; -8.4% in [11].

`Cc1nnc(NC(=O)NCc2ccc(N3CCN(C)CC3)nc2)s1`: the Percent Effect in [1] is -5%; in [2], 15.8%; in assay [3], -3.09%; in assay [4] it was -1.76%; in assay [5], -5.32%; in assay [6] it was -0.36%. Besides, the Percent Effect in [7] is 13.6%; in [8], 3.4%; in [9], 5.42%; in assay [10], 18.5%; in assay [11], -9.38%.

Values taken from ChEMBL document CHEMBL3988442, “University of Dundee, Small-Polar-MMV Screening Library” (2021).
